Measurements: PubChem BioAssay AID2685 (National Center for Advancing Translational Sciences (NCATS), 2010)
In all, about 320,000 compounds went through this assay and about 2,100 (0.66%) were called active. Roughly 53% stayed inconclusive and do not appear here. Calls come from the whole dose curve; as a rule, active = well fitted inhibition curve with a large enough effect in the signal ratio, with a control signal flat (not every such curve was filed as active); inconclusive = small, poorly fitted or top-dose-only effect, or effect the other way, or a change in a side signal; inactive = flat fitted curve, though single readings scatter; the % refers to the signal ratio. For the sample, actives were picked, then their nearest neighbours and some compounds at random.

assay: qHTS Assay for Lipid Storage Modulators in Drosophila S3 Cells; settings: BODIPY lipid droplet fluorescence, 18-24 h, cells fed with added oleic acid; cell number change: measured here: cell count max response; series mostly up to 46.1 µM; lipid storage change, negative = inhibition: at the top concentration;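 for cell number change: cells counted by Cell Tracker Red CMTPX staining in the red channel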; for lipid storage change, negative = inhibition: % is set by controls: 0 for no effect and ±100 for the full control effect
In short: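 Drosophila S3 cells loaded with oleic acid (400 uM, as added) and compounds at several concentrations; lipid droplets imaged by 488-nm laser-scanning cytometry, 500–530 nm intensity and object ratio to cell channel. Percent activity normalized to 20 uM Triacsin C.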
Potency is the fitted concentration of half-maximal effect.

Row | Compound | lipid storage change, negative = inhibition | cell number change [%] | Potency | outcome
1 | O=S(=O)(Cc1ccccc1)Nc1ccc(S(=O)(=O)N2CCCC2)cc1 | 12.9% (inactive) | -4.32 |  | 
2 | Cc1ccc(CSc2ncnc3c2cnn3-c2ccc(C)cc2)cc1 | -9.41% (inactive) | -6.49 |  | 
3 | COc1cccc(C2CC(c3cccs3)=NN2C(=O)CSc2nc3ccccc3o2)c1OC (stereo unspecified) | -2.37% (inactive) | 8.7 |  | 
4 | CCOC(=O)N1CCN(C(=O)c2ccc(CNS(=O)(=O)c3ccc(OC)cc3)cc2)CC1 | 3.37% (inactive) |  |  | 
5 | CCCCNC(=O)CC1Nc2ccccc2NC1=O (stereo unspecified) |  |  |  | inactive
6 | CNNC(=O)C(C)NC(=O)c1ccc(Br)cc1 (stereo unspecified) |  | 10.8 |  | inactive
7 | C/C(=N\NC(=O)c1ccc(C)cc1)c1c(C)[nH]n(-c2ccccc2)c1=O |  | -9.89 | 9.2 µM (active) | 
8 | O=C(Cc1ccccc1)NCC(=O)N/N=C/c1cccs1 | 7.5% (inactive) |  |  | 
9 | CCn1c(=N)c(S(=O)(=O)c2ccc(C)cc2)cc2c(=O)n3ccccc3nc21 | 16.3% (inactive) | 11.4 |  | 
10 | O=C(NC1CC2CCCC(C1)N2C(=S)NCCc1ccccc1)C1CC1 (stereo unspecified) | -39.3% (inactive) | -26.1 |  | 
11 | CC(C)(C)c1nc(SCC(=O)Nc2ccc3c(c2)OCCO3)c2ccccc2n1 |  | -25.4 | 18.4 µM (active) | 
12 | COc1ccc2nc(SCC(=O)NC3CCCCC3C)[nH]c2c1 (stereo unspecified) |  | 1.48 | 29.1 µM (active) | 
13 | CC(C)(C)c1cc(CN2CCC(O)CC2)cc(C(C)(C)C)c1O |  | 12.8 |  | inactive
14 | O=C(Nc1nnc(S(=O)(=O)N2CCCCCC2)s1)c1cccc(Br)c1 | -11.2% (inactive) | 16.5 |  | 
15 | CCCn1c(-c2ccccc2)nc2c(=O)n(C)c(=O)[nH]c21 |  | -15.6 |  | inactive
16 | Cc1cc(=O)[nH]c(SCC(=O)Nc2nc3c(s2)CCCC3)n1 | -0.416% (inactive) | 12.9 |  | 
17 | CCCNc1nc2c(c(=O)n(C)c(=O)n2C)n1CCCc1ccccc1 | -32.8% (inactive) | -29.8 |  | 
18 | COc1cc(NS(=O)(=O)c2ccc(NC(=S)NC(=O)c3ccco3)cc2)nc(OC)n1 | -13.8% (inactive) | -18.5 |  | 
19 | CC(=O)Nc1nc(-c2cccs2)cs1 | 11.7% (inactive) | -17 |  | 
20 | O=C(Nc1ccccc1C(=O)O)c1ccc(Cl)c(S(=O)(=O)N2CCOCC2)c1 | -15.9% (inactive) | -21 |  | 
21 | CSc1ccc(S(=O)(=O)NC2CCCCC2)cc1 |  | 26.8 | 23.1 µM (active) | 
22 | CCCNC(=O)c1oc2ccc3c(c2c1C)C(O)CC(C)(C)O3 (stereo unspecified) |  | 11.7 |  | inactive
23 | COc1ccc(NC(=O)C2CC(c3c(F)cccc3Cl)=NO2)cc1OC (stereo unspecified) | -13% (inactive) | -11.7 |  | 
24 | O=C(COC(=O)COc1ccc2c(c1)CCC2)Nc1ccccc1 | 3.22% (inactive) | -5.42 |  | 

Row | Compound | lipid storage change, negative = inhibition | cell number change [%] | Potency | outcome
25 | NS(=O)(=O)c1ccc(CCNC(=O)c2ccc3c(c2)OCO3)cc1 |  | 21.4 | 23.1 µM (active) | 
26 | O=C(Cc1ccccc1F)Nc1ccc(S(=O)(=O)Nc2ncccn2)cc1 |  | 16.8 | 0.146 µM (active) | 
27 | CCOc1ccc(S(=O)(=O)Oc2ccc3ccccc3c2)cc1 | -14.9% (inactive) | -10 |  | 
28 | O=C(Nc1ccc(S(=O)(=O)N2CCCCC2)cc1)c1ccc(CN2CCc3ccccc3C2)cc1 |  | -10.9 | 18.4 µM (active) | 
29 | O=C1CCCC(=O)N1c1ccc(N2CCN(c3ccccc3)CC2)c([N+](=O)[O-])c1 | 6.96% (inactive) | -1.18 |  | 
30 | CC(=O)Nc1ccccc1NC(=O)C/C(C)=N/NC(=O)C1CCCCC1 |  | -3.17 |  | inactive
31 | COc1cccc(-c2cc(C(=O)Nc3ccc4c(c3)OCCO4)c3ccccc3n2)c1 | 26.5% (inactive) |  |  | 
32 | Clc1ccc(-c2nnc(CNC3CC3)o2)cc1 | 15.9% (inactive) | 6.34 |  | 
33 | CCCCC1C2C(=O)N(c3ccccc3)C(=O)C2ON1c1ccccc1 (stereo unspecified) | 14.1% (inactive) | -1.39 |  | 
34 | Cn1c(=O)c2c(nc(SCc3ccccn3)n2C)n(C)c1=O | 14.3% (inactive) | -19.6 |  | 
35 | CNC(=S)Nc1ccccc1-c1ccccc1 |  | 1.9 |  | inactive
36 | Cc1c(C(=O)N2CCCC2)sc(NC(=O)c2ccco2)c1C#N |  | -19.3 |  | inactive
37 | O=C(N1CCCCC1)C12CC3CC(CC(C3)C1)C2 | 0.667% (inactive) | -0.102 |  | 
38 | COc1ccc(C(=O)NNC(=O)c2cc3cc(OC)ccc3oc2=O)cc1 | 0.203% (inactive) | 12.8 |  | 
39 | COc1ccc(C(=O)N/N=c2\oc3ccccc3cc2C(=O)NCc2ccccc2)cc1 | 12.1% (inactive) | 2.22 |  | 
40 | COc1ccccc1C1NC(=O)NC(C)=C1C(=O)OCc1ccccc1 (stereo unspecified) |  | 8.03 |  | inactive
41 | O=C(CSc1ncccn1)Nc1ccccc1 |  | 17.6 |  | inactive
42 | CC(C)C(NC(=O)OCc1ccccc1)C(=O)NCc1ccc(C(=O)O)cc1 (stereo unspecified) | 19.3% (inactive) | 18 |  | 
43 | C1CCCCCC(NCCN2CCNCC2)CCCCC1 | 2.81% (inactive) | 2.58 |  | 
44 | CCOC(=O)c1c(NC(=O)CN2C(=O)NC3(CCCCC3C)C2=O)sc(C)c1C (stereo unspecified) | 1.6% (inactive) | -4.46 |  | 
45 | Cc1ccc(NC(=O)C(C)OC(=O)COc2cccc(C(F)(F)F)c2)cc1 (stereo unspecified) | 4.89% (inactive) | 3.29 |  | 
46 | Cc1ccc(Cl)cc1N(CC(=O)Nc1cccc(N(C)S(C)(=O)=O)c1)S(C)(=O)=O |  | -15.4 | 14.6 µM (active) | 
47 | CCOC(=O)N1CCN(C(=O)c2ccc3c(=O)n(CCc4ccc(OC)c(OC)c4)c(=O)[nH]c3c2)CC1 |  | 12.7 | 1.3 µM (active) | 
48 | O=C(c1nc2ccc(Cl)cn2c1CN1CCCC(CO)C1)N1CCc2ccccc2C1 (stereo unspecified) | -5.28% (inactive) | 10.9 |  | 

Row | Compound | lipid storage change, negative = inhibition | cell number change [%] | Potency | outcome
49 | COc1ccc(OC)c(NC(=O)CCN2CCN(Cc3ccccc3)CC2)c1 | 16.5% (inactive) | -0.977 |  | 
50 | O=C(Nc1ccccc1)c1ccc(NCCc2ccccc2)c([N+](=O)[O-])c1 | -5.93% (inactive) | -13.2 |  | 
51 | Cc1cccc(N(C)S(=O)(=O)c2cc3c(cc2C)n(C)c(=O)c(=O)n3C)c1 |  | -12.7 | 13 µM (active) | 
52 | O=C1[C@@H]2Cc3c([nH]c4ccccc34)C(c3ccccc3)N2C(=O)CN1C1CC1 (stereo partly specified) |  | -19.8 | 4.11 µM (active) | 
53 | COc1ccc(C2=NS(=O)(=O)N(C)C(C(=O)Nc3ccc(C(C)=O)cc3)=C2)cc1OC |  | 3.67 |  | inactive
54 | O=[N+]([O-])C1=CC=C2C(=NC3(CCCCC3)N2O)C1=NCCO | -7.19% (inactive) | -8.38 |  | 
55 | CCOC(=O)C1=C(CN2CCN(C(=O)c3ccco3)CC2)NC(=O)NC1c1ccc(OC(C)C)cc1 (stereo unspecified) |  | -20.3 | 18.4 µM (active) | 
56 | CC(=O)Nc1ccc(S(=O)(=O)Nc2nc3ccc(C)cc3s2)cc1 |  | 6.47 |  | inactive
57 | COc1cc(OC)cc(C(=O)NCC(=O)OCC(=O)c2cc(OC)ccc2OC)c1 |  | -7.21 | 23.1 µM (active) | 
58 | COc1ccc(CN2CC(C(=O)NCC3CCCO3)CC2=O)cc1 (stereo unspecified) | 0.667% (inactive) | 14 |  | 
59 | CCC(C)c1ccc(OCCN2CCCC2)cc1 (stereo unspecified) |  | 7.66 | 23.1 µM (active) | 
60 | CCn1c(SCc2cc(=O)n3ccsc3n2)nc2ccccc21 |  | 0.881 |  | inactive
61 | Cc1ccc(C)c(OCC(=O)Nc2ccncc2)c1 | 2.81% (inactive) | 4.4 |  | 
62 | CS(=O)(=NS(=O)(=O)c1ccc(Cl)cc1)c1ccccc1 (stereo unspecified) | 4.24% (inactive) | 5.26 |  | 
63 | O=C1/C(=C/c2cccnc2)CCc2c1[nH]c1ccccc21 | 19% (inactive) | -5.69 |  | 
64 | Clc1ccc(N2CCN(c3cnc4ccccc4n3)CC2)cc1 |  | -5.19 |  | inactive
65 | Cc1cc(C)n(-c2ccc(C(=O)NC3CCCCC3)cc2)n1 | 14.6% (inactive) | 17.4 |  | 
66 | CCN(CC)S(=O)(=O)c1cc(C(=O)n2cccn2)c(Cl)cc1Cl |  | -0.259 | 4.61 µM (active) | 
67 | COc1ccccc1C(=O)Nc1sc2c(c1C(N)=O)CCCC2 |  | -22.3 |  | inactive
68 | CC1=CC2=NC(=O)/C(=C\c3ccc(-c4ccc(Cl)cc4)o3)C(=N)N2O1 | -14% (inactive) | 5.59 |  | 
69 | CCCC(=O)Nc1ccc(C(=O)N/N=C/c2ccc([N+](=O)[O-])o2)cc1 |  | -15.2 | 14.6 µM (active) | 
70 | O=C(O)c1ccc(CNC(=O)c2ccc(S(=O)(=O)N3CCCCC3)cc2)cc1 | 18.3% (inactive) | -13.8 |  | 
71 | CC(OC(=O)Cc1ccc(Br)cc1)C(=O)NC1CCCCC1C (stereo unspecified) | -22.8% (inactive) | 5.28 |  | 
72 | COCCN=c1scc(-c2ccc3c(c2)NC(=O)CO3)n1/N=C(\C)c1ccc(O)cc1 | 2.86% (inactive) | 3.12 |  | 

Row | Compound | lipid storage change, negative = inhibition | cell number change [%] | Potency | outcome
73 | COc1ccccc1CNc1cncnc1 |  | 7.04 |  | inactive
74 | COc1ccc(CNC(=O)CSc2nccn(-c3ccc(F)c(F)c3)c2=O)cc1 | -25.5% [at 0.0737 µM] (inactive) | 17.2 |  | 
75 | COC(=O)[C@@H](NC(=O)Nc1cccc(OC)c1)C(C)C |  | -18 |  | inactive
76 | COc1cccc(-c2nc(-c3ccccn3)no2)c1 | 4.98% (inactive) | -6.27 |  | 
77 | Oc1cccc(N2Cc3ccccc3C2)c1 | -2.83% (inactive) | -1.3 |  | 
78 | Cc1ccc2c(c1)N(C(=O)CSc1nncn1C)C(C)(C)c1ssc(=S)c1-2 | -13.1% (inactive) | -13.4 |  | 
79 | C/C(=N\NC(=O)c1c(C)nc2ccccn12)c1ccc(O)cc1O |  | 6.25 | 5.8 µM (active) | 
80 | COc1ccc(/C=N/Nc2cc(C)nc(N3CCOCC3)n2)c(OC)c1 | -17.1% (inactive) | -6.43 |  | 
81 | O=C(Nc1ccc(S(=O)(=O)N2CCc3ccccc32)cc1)C(F)(F)F |  | -4.4 |  | inactive
82 | O=C(OCC(=O)N1CCCC1=O)c1nc(Cl)c(Cl)c(Cl)c1Cl |  | -29 | 7.08 µM (active) | 
83 | CC1CCCCN1C(=O)/C(=C\c1ccccc1)c1ccccc1 (stereo unspecified) | -10.3% (inactive) | 7.23 |  | 
84 | O=C(Nc1cccc([N+](=O)[O-])c1)C(=O)N1CCCCC1 | 14.2% (inactive) | -20.3 |  | 
85 | O=C(Nc1nc(-c2cccs2)cs1)C1=COCCO1 | 6.6% (inactive) | -0.427 |  | 
86 | CCOC(=O)C(C(=O)NCCCN1CCOCC1)C1CCCCC1 (stereo unspecified) | -0.852% (inactive) | 5.53 |  | 
87 | CCCN1CCC(NC(=S)Nc2ccc(S(N)(=O)=O)cc2)CC1 | -2.97% (inactive) | -2.79 |  | 
88 | Cc1cc(=O)n2[nH]nnc2n1 | -9.73% (inactive) | -0.264 |  | 
89 | O=[N+]([O-])c1cnc2ccccc2c1 | 2.15% (inactive) | 16.2 |  | 
90 | CCN(CC)S(=O)(=O)c1ccc(N2CCOCC2)c(NS(=O)(=O)c2ccc(C)c(C)c2)c1 | -10.2% (inactive) | 16 |  | 
91 | O=[N+]([O-])/C=C/c1cn(Cc2ccccc2)c2ccccc12 |  |  | 10.3 µM (active) | 
92 | O=C(CCc1nnc(COc2ccccc2)o1)NCc1ccccc1 | 1.25% (inactive) | -8.23 |  | 
93 | O=C(Nc1ccc(Br)cc1)C1CCCN(C2=NS(=O)(=O)c3ccccc32)C1 (stereo unspecified) | 7.4% (inactive) | 0.774 |  | 
